Read-out in assay [1]: glucuronosyltransferase (UGT1A1), UGT1A1 (gene 54658)
In words: CLD_UGT1A1_6hr: CellzDirect (CLD) Gene Expression Assay for glucuronosyltransferase (UGT1A1) at 6 hours (AID 2283672). The procedure, abridged:
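Primary human hepatocytes from two donor preparations, dosed with fresh solutions in 0.2% DMSO, harvested at 6 h. UGT1A1 mRNA measured by qNPA chemiluminescence; induction fitted upward versus DMSO.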

Read-out in assay [2]: xenobiotic metabolism (CYP1A1), CYP1A1 (gene 1543)
Kind of assay: CLD_CYP1A1_24hr: CellzDirect (CLD) Gene Expression Assay for xenobiotic metabolism (CYP1A1) at 24 hours (AID 2283673). The procedure, abridged: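 Primary human hepatocytes dosed daily with fresh solutions in 0.2% DMSO vehicle. mRNA measured at 24 h by quantitative nuclease protection assay with chemiluminescence; gain-of-signal fit versus DMSO, with morphology-based cytotoxicity flags.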

Read-out in assay [3]: Cytochrome P450 2C19 (Homo sapiens) (UniProt P33261)
Kind of assay: CLD_CYP2C19_6hr: CellzDirect (CLD) Gene Expression Assay for xenobiotic metabolism (CYP2C19) at 6 hours (AID 2283678). The gist of the method: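 Primary human hepatocytes from two donor preparations were dosed daily, with 0.2% DMSO as vehicle, and harvested 6 h after dosing. CYP2C19 mRNA induction was measured by qNPA chemiluminescence and fitted as gain of signal against DMSO.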

Assay [4] can be described thus: CCTE_Padilla_ZF_144hpf_TERATOSCORE: (Legacy) CCTE's 144 Hour Post-fertilization zebrafish Assay Teratoscore, Padilla Lab (AID 2283679; active = hit-call score of the fitted dose curve at least 0.9, where 1 is the maximum; inactive = score below 0.9;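 as to AC50: zebrafish embryos with chorions exposed by immersion from 6-8 hpf to 5 dpf with daily renewal; teratogenicity score from eye scoring of death hatching and malformations at 144 hpf; higher score means more developmental defects relative to DMSO baseline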). The gist of the method: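 Larvae scored by eye at 144 hpf for death, hatching and malformations after a day in clean Hanks'. Before that, daily-renewed exposure at 80 uM (0.4% DMSO, 26C) from roughly 6-8 hpf through 5 dpf, 4 embryos per chemical.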

Read-out in assay [5]: Glyceraldehyde-3-phosphate dehydrogenase (Homo sapiens) (UniProt P04406)
In words: CLD_GAPDH_6hr: CellzDirect (CLD) Gene Expression Assay for Baseline Control (Glyceraldehyde 3-phosphate dehydrogenase) at 6 hours (AID 2283681).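 Also: active means increased signal relative to DMSO vehicle.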 The procedure, abridged:
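Primary human hepatocytes from two donor preparations, dosed at multiple concentrations with 0.2% DMSO vehicle; GAPDH mRNA measured 6 h after dosing by chemiluminescent quantitative nuclease protection assay (qNPA) on denatured lysates. Serves as background control; cytotoxicity annotated by morphology.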

Read-out in assay [6]: ABC Transporter (ABCB1), ABCB1 (gene 5243)
In words: CLD_ABCB1_24hr: CellzDirect (CLD) Gene Expression Assay for ABC Transporter (ABCB1) at 24 hours (AID 2283684). The gist of the method: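 Primary human hepatocytes, two donor preparations, dosed daily with fresh solutions; vehicle 0.2% DMSO; harvested at 24 h. ABCB1 mRNA measured by quantitative nuclease protection assay (chemiluminescence); morphology-based cytotoxicity annotated.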

Read-out in assay [7]: Cytochrome P450 2B6 (Homo sapiens) (UniProt P20813)
In words: CLD_CYP2B6_24hr: CellzDirect (CLD) Gene Expression Assay for xenobiotic metabolism (CYP2B6) at 24 hours (AID 2283686). The gist of the method:
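Primary human hepatocytes dosed daily for two days with fresh solutions, harvested at 24 hours; mRNA induction quantified by qNPA chemiluminescence, gain of signal vs 0.2% DMSO vehicle. Cytotoxicity annotated from phase-contrast morphology.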

Read-out in assay [8]: Cytochrome P450 2C19 (Homo sapiens) (UniProt P33261)
Kind of assay: CLD_CYP2C19_24hr: CellzDirect (CLD) Gene Expression Assay for xenobiotic metabolism (CYP2C19) at 24 hours (AID 2283687).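 Also: activity means mRNA induction above DMSO vehicle baseline.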 The gist of the method: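 Primary human hepatocytes (two donor preparations) dosed daily with fresh test chemical in 0.2% DMSO vehicle; CYP2C19 mRNA induction measured at 24 h by quantitative nuclease protection assay with chemiluminescence, fitted for gain of signal versus DMSO.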

Read-out in assay [9]: Cytochrome P450 2C9 (Homo sapiens) (UniProt P11712)
In words: CLD_CYP2C9_24hr: CellzDirect (CLD) Gene Expression Assay for xenobiotic metabolism (CYP2C9) at 24 hours (AID 2283688). The procedure, abridged:
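Primary human hepatocytes from two donor preparations, dosed daily for two days at multiple concentrations; vehicle 0.2% DMSO. CYP2C9 mRNA induction at 24 h measured by qNPA chemiluminescence relative to DMSO; cytotoxicity annotated from morphology.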

Read-out in assay [10]: Cytochrome P450 3A4 (Homo sapiens) (UniProt P08684)
Kind of assay: CLD_CYP3A4_24hr: CellzDirect (CLD) Gene Expression Assay for xenobiotic metabolism (CYP3A4) at 24 hours (AID 2283689). The gist of the method:
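Primary human hepatocytes from two donors dosed daily with fresh compound for two days, 0.2% DMSO vehicle. CYP3A4 mRNA at 24 hr by qNPA chemiluminescence; gain-of-signal fit versus DMSO, cytotoxicity flagged by morphology.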

Read-out in assay [11]: organic anion transporter (SLCO1B1), SLCO1B1 (gene 10599)
In words: CLD_SLCO1B1_24hr: CellzDirect (CLD) Gene Expression Assay for organic anion transporter (SLCO1B1) at 24 hours (AID 2283690). The procedure, abridged:
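Primary human hepatocytes (two donor preparations) dosed daily for two days with chemicals at multiple concentrations, 0.2% DMSO vehicle. SLCO1B1 mRNA at 24 h measured by qNPA chemiluminescence; induction fitted relative to DMSO.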

Read-out in assay [12]: HMG-CoA synthase (HMGCS2), HMGCS2 (gene 3158)
Kind of assay: CLD_HMGCS2_24hr: CellzDirect (CLD) Gene Expression Assay for HMG-CoA synthase (HMGCS2) at 24 hours (AID 2283691). The procedure, abridged:
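Primary human hepatocytes from two donor preparations, dosed daily with fresh solutions; vehicle 0.2% DMSO, 24 h harvest. HMGCS2 mRNA quantified by qNPA with S1 nuclease digestion and chemiluminescence; gain fitted versus DMSO, cytotoxicity annotated by morphology.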

Read-out in assay [13]: Cytochrome P450 2B6 (Homo sapiens) (UniProt P20813)
Kind of assay: CLD_CYP2B6_48hr: CellzDirect (CLD) Gene Expression Assay for xenobiotic metabolism (CYP2B6) at 48 hours (AID 2283699).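 Also: actives raise transcript level above DMSO so potency reflects induction.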 The gist of the method: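 Primary human hepatocytes dosed daily for two days over multiple concentrations, 0.2% DMSO vehicle; CYP2B6 mRNA quantified at 48 h by qNPA chemiluminescence. Induction fitted as gain of signal versus DMSO; cytotoxicity annotated by morphology.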

Read-out in assay [14]: Cytochrome P450 2B6 (Homo sapiens) (UniProt P20813)
Kind of assay: CLD_CYP2B6_6hr: CellzDirect (CLD) Gene Expression Assay for xenobiotic metabolism (CYP2B6) at 6 hours (AID 2283677).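 Also: actives raise CYP2B6 transcript above DMSO baseline so AC50 marks an inducer.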 The procedure, abridged: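 Primary human hepatocytes dosed with chemicals at multiple concentrations, vehicle 0.2% DMSO; CYP2B6 mRNA induction measured 6 h after dosing by quantitative nuclease protection assay with chemiluminescence, gain of signal fitted relative to DMSO.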

Read-out in assay [15]: HMG-CoA synthase (HMGCS2), HMGCS2 (gene 3158)
Kind of assay: CLD_HMGCS2_6hr: CellzDirect (CLD) Gene Expression Assay for HMG-CoA synthase (HMGCS2) at 6 hours (AID 2283682).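 Also: actives raise HMGCS2 transcript above the 0.2% DMSO vehicle baseline.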 The gist of the method:
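Primary human hepatocytes dosed daily with fresh chemical, 0.2% DMSO vehicle; HMGCS2 mRNA measured at 6 h by qNPA chemiluminescence. Gain of signal fitted against DMSO; cytotoxicity flagged from phase-contrast morphology.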

Read-out in assay [16]: xenobiotic metabolism (CYP1A2), CYP1A2 (gene 1544)
In words: CLD_CYP1A2_24hr: CellzDirect (CLD) Gene Expression Assay for xenobiotic metabolism (CYP1A2) at 24 hours (AID 2283683). The gist of the method:
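Primary human hepatocytes from two donor preparations dosed daily with multiple concentrations of chemical, 0.2% DMSO vehicle. CYP1A2 mRNA at 24 h quantified by qNPA chemiluminescence; gain of signal analyzed relative to DMSO. Cytotoxicity flagged by phase-contrast morphology.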

Read-out in assay [17]: alkyl and aryl transferase (GSTA2), GSTA2 (gene 2939)
Kind of assay: CLD_GSTA2_24hr: CellzDirect (CLD) Gene Expression Assay for alkyl and aryl transferase (GSTA2) at 24 hours (AID 2283693). The gist of the method:
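Primary human hepatocytes (two donor preparations) dosed daily for two days with chemicals at multiple concentrations (vehicle 0.2% DMSO); GSTA2 mRNA at 24 h measured by qNPA chemiluminescence, gain-of-signal versus DMSO.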

Read-out in assay [18]: Cytochrome P450 3A4 (Homo sapiens) (UniProt P08684)
In words: CLD_CYP3A4_6hr: CellzDirect (CLD) Gene Expression Assay for xenobiotic metabolism (CYP3A4) at 6 hours (AID 2283680). The procedure, abridged:
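Primary human hepatocytes (two donor preparations) dosed; CYP3A4 mRNA harvested at 6 h and quantified by qNPA chemiluminescence. Gain of signal fitted against 0.2% DMSO vehicle; cytotoxicity flagged by phase-contrast morphology.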

SMILES strings stand for the structures. Records with an inconclusive call do not appear. Calls of active or inactive are those of the source. The calls were made as follows, unless noted: active = hit-call score of the fitted dose curve at least 0.9, where 1 is the maximum; inconclusive = response in the unintended direction; inactive = score below 0.9.

Cytochrome P450 3A4 (Homo sapiens), sequence (P08684 whole entry, looked up): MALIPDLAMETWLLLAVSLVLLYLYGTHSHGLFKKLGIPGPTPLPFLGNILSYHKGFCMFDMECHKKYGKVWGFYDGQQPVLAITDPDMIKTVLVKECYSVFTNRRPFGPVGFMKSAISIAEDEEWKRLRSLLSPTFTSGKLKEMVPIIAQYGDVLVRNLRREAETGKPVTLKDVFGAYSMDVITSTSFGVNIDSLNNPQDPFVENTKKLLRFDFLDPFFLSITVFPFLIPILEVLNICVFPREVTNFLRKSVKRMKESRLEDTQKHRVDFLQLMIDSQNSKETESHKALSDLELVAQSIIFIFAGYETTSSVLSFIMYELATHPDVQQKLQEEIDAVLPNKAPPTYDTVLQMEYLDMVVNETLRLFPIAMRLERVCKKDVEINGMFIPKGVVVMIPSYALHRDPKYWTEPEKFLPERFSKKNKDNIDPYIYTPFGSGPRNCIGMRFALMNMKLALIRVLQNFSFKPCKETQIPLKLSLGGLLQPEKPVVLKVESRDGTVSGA
Glyceraldehyde-3-phosphate dehydrogenase (Homo sapiens), sequence (P04406 whole entry, looked up): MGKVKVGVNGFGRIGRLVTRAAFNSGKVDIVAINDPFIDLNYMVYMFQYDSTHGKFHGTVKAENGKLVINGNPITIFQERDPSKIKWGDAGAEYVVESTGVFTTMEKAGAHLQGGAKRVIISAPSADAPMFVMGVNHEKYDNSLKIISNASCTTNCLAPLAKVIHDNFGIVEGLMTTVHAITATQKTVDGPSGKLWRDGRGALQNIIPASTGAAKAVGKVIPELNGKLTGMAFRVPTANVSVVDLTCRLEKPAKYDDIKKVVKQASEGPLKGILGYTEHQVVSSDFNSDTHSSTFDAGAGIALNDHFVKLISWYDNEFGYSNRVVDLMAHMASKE
Cytochrome P450 2C19 (Homo sapiens), sequence (P33261 whole entry, looked up): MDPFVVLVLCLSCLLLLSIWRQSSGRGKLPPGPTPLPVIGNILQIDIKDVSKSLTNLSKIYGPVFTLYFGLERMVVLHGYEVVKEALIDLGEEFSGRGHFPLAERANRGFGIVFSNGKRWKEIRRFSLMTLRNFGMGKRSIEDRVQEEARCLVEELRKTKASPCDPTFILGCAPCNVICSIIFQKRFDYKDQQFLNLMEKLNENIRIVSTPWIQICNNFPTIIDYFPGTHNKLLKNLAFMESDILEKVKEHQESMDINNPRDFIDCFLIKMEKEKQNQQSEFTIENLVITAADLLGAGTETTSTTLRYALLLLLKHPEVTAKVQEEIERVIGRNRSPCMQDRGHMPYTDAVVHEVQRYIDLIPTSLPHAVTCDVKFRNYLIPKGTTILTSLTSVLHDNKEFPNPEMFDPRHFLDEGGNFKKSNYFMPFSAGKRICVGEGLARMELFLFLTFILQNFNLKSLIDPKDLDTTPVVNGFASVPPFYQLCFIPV

In the case of `Cc1cc(Cl)ccc1OCC(=O)O`, the compound was called inactive in [1], in assay [2], in assay [3], in [4], in [5] and in assay [6]. The compound was called inactive in [7], in assay [8], in [9], in [10], in assay [11] and in assay [12]. Moreover, the compound was called inactive in [13].
Regarding `CC1COC(Cn2cncn2)(c2ccc(Oc3ccc(Cl)cc3)cc2Cl)O1` (stereo unspecified), the result in assay [1], in assay [14], in assay [5], in assay [15], in assay [6] and in [8] was inactive. Also, the call in assay [11], in [17] and in assay [13] was inactive. Further, the AC50 is 1940 nM (active) in [2], 5500 nM (active) in assay [4], 729 nM (active) in assay [16] and 1900 nM (active) in [10].
Take `COC(=O)c1ccccc1C(=O)OC`: the result in assay [1], in assay [2], in assay [3], in [4], in [15] and in assay [16] was inactive. The compound was called inactive in assay [8], in [9], in assay [10], in assay [11], in assay [17] and in [13].
In the case of `Cc1ccc(-c2c(Cl)nc(C#N)n2S(=O)(=O)N(C)C)cc1`, the AC50 was 8200 nM (active) in assay [2]; 1880 nM (active) in [14]; 5470 nM (active) in assay [4]; 1890 nM (active) in assay [18]; 521 nM (active) in assay [16]. The outcome in assay [3], in [5], in assay [15], in [6], in [10] and in assay [17] was inactive.
`CS/C(C)=N/OC(=O)N(C)SN(C)C(=O)O/N=C(\C)SC`: the compound was classed as inactive in [2], in assay [3], in [5], in [6], in assay [8] and in assay [9]. Moreover, the outcome in assay [12] and in assay [17] was inactive. In assay [4], the AC50 was 32700 nM (active).
On to `C#CCOS(=O)OC1CCCCC1Oc1ccc(C(C)(C)C)cc1` (stereo unspecified), for which the compound was called inactive in [1], in [15], in assay [6], in assay [9], in assay [11] and in assay [17]. Also, the AC50 is 20000 nM (active) in assay [2]; 1900 nM (active) in assay [14]; 220 nM (active) in assay [4]; 1890 nM (active) in assay [18]; 3110 nM (active) in assay [16]; 1890 nM (active) in [10]. Also, the AC50 in assay [13] is 2000 nM (active).
For `CC(Oc1ccc(Cl)cc1Cl)C(=O)O` (stereo unspecified), the outcome in assay [1], in assay [2], in [14], in [5], in [6] and in assay [8] was inactive. Also, the compound was classed as inactive in assay [9], in assay [17] and in [13]. Moreover, the concentration at half-maximal activity (AC50) in assay [4] is 670 nM (active).

For the origin of these results see PubChem BioAssay (EPA / NIEHS).
